Only some compounds are listed: those with a hit (about 2.7% of all), similar ones and a draw of the others.
NadD block: inhibitors of Staphylococcus aureus NadD | hit rate 0.78% among 360,000 | inhibition, % at 20 µM | AID 602399 | purified NadD enzyme, colorimetric absorbance read-out; in the data active means inhibition above about 26%
aDG glyco up: alpha-DG glycosylation activation. Pro5-aDG cells, alpha-DG glycosylation AlphaScreen (IIH6); 0% Pro5, 100% B10-LARGE cell signal. activation, % at 10 µM. hit rate 0.22% among 360,000;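 active means activation of at least 8% versus controls, or a plate z-score of at least 8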;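 further: Pro5 are CHO cells carrying HIG-tagged alpha-DG that lacks glycosylation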
MPTP inh: permeability transition pore inhibition. hit rate 1.4% among 360,000. AID 602449. isolated mouse mitochondria, Ca2+ swelling absorbance, 30 min. inhibition, % at 10 µM;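 active means inhibition of 50% or more, scaled per plate between neutral and stimulator controls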;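 further: 0% = DMSO wells given calcium and 100% = 1 mM EGTA wells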
H9c2 TAG inh: reduces triacylglycerol accumulation in H9c2 cells. Nile Red lipid (TAG) fluorescence; cells loaded with 200 µM oleic acid. inhibition, % at 12.5 µM. hit rate 0.66% among 230,000;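 active means pattern-corrected inhibition of lipid staining of at least 50% with the nuclear-stain viability signal not falling by more than 50%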;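 further: 0% = DMSO wells and 100% = triacsin C control wells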
NadD conf: confirmation of Staphylococcus aureus NadD inhibitors; inhibition, % at 20 µM; hit rate 13% among 2,000; purified S. aureus NadD, colorimetric enzyme assay; shares compounds with NadD block; in the data active means inhibition mostly above about 42%, no sharp cut-off; inactive means mostly below about 42%
* hit, by the source's call; . = no result given; ! = not active in a repeat.

SMILES	NadD block	aDG glyco up	MPTP inh	H9c2 TAG inh	NadD conf
N#CC1=C2SCN(Cc3ccco3)CN2C(=O)CC1c1cccc2ccccc12 (configuration not stated)	31*	0	0	-9	9
Cc1ccc(C)c(OCCCNCc2ccccc2)c1	-2	0	4	9	.
Oc1ccccc1-c1nc2c3ccccc3c3ccccc3c2[nH]1	11	1	2	.	.
COCCC(=O)N1CCC(Oc2ccc(C(=O)N3CCCC(CCCO)C3)cc2)CC1 (configuration not stated)	2	0	-1	15	.
C[C@@H]1COC(=O)[C@H](CC(=O)OC(C)(C)C)C/C=C\C[C@@H](CC(=O)NCCO)C(=O)N1	4	1	-1	-8	.
COc1ccc(NS(=O)(=O)c2ccc(O)c(C(=O)OCC(=O)NC(C)C3CC4CCC3C4)c2)cc1 (configuration not stated)	-2	0	0	-4	.
NC(=O)[C@@H]1CC2(CC(c3cccc(NC(=O)COc4ccc(Cl)cc4)c3)=NO2)CN1C(=O)COc1ccc(Cl)cc1 (some centres not stated)	48*	0	-2	-16	24
N#Cc1c(NC(=O)CN2C(=O)c3ccccc3C2=O)oc(-c2ccccc2)c1-c1ccccc1	33*	0	-1	.	15
C[C@H](NC(=O)c1nc[nH]c1C(=O)N(C)CCO)c1ccccc1	1	0	-1	.	.
CCOC(=O)C1=C(C)N(C[C@@H]2CC[C@@H](Cc3ccc(-c4ccccc4)cc3)O2)C(=O)NC1c1ccc(SCc2ccco2)c([N+](=O)[O-])c1 (some centres not stated)	59*	0	2	7	26
Cc1ccc(Cn2c(C3CCCN3c3nc(-c4ccc(F)cc4)cs3)nc3cc(Cl)c(Cl)cc32)cc1 (configuration not stated)	49*	1	0	15	26
COc1ccc(NS(=O)(=O)c2cc(NC(=O)/C=C/c3cc(OC)ccc3OC)ccc2N2CCCCC2)cc1	39*	0	6	.	13
COc1ccccc1N1CCN(c2nc3ccccc3nc2C(C#N)C(=O)OC(C)C)CC1 (configuration not stated)	37*	0	2	21	6
Cn1nc(CC(=O)N2CCN(c3ccccc3)CC2)c2ccccc2c1=O	6	1	0	1	.
Cc1ccc(-c2nc(NC(=O)CSc3cc(C)c4ccccc4n3)ns2)cc1	31*	0	0	19	1
CC(=O)Nc1ccc(NC(=O)COc2cccc3c2OC(C)(C)C3)cc1	-7	0	-1	-1	.
CC1CCc2c(sc(NC(=O)COC(=O)c3ccc(NC(=O)CC#N)cc3)c2C#N)C1 (configuration not stated)	36*	0	0	4	17
COc1ccc([N+](=O)[O-])cc1NC(=O)CC1SC(=Nc2cccc(C)c2C)N(/N=C/c2cccc(OC)c2OC)C1=O (configuration not stated)	35*!	-1	2	22	20
COc1ccc(S(=O)(=O)N2CCC(C(=O)NCCN3CCOCC3)CC2)cc1OC	33*	0	-1	.	3
COc1cccc(CN2CCNC(=O)C2CC(=O)NCC2CCOCC2)c1 (configuration not stated)	-1	0	-2	.	.
Cc1ccccc1C(=O)Nc1nnc(CC(=O)N/N=C/c2cn(Cc3ccccc3)c3ccccc23)s1	45*	0	2	2	16
O=S(=O)(c1ccc(Br)cc1)N1CCN(Cc2ccco2)CC1	3	0	0	1	.
COc1ccc(COc2cc(-c3cccc(OC)c3)nc3ccc(NC(=O)c4ccc(C)cc4)cc23)cc1	40*	-1	2	28	20
CC(=O)Nc1cc(C)ns1	0	0	-2	15	.
Cc1ccc(S(=O)(=O)N/N=C/c2ccc(O)cc2O)cc1[N+](=O)[O-]	0	0	-1	0	.
SMILES	NadD block	aDG glyco up	MPTP inh	H9c2 TAG inh	NadD conf
CC1CCc2c(sc(NC(=O)CSc3nnc(-c4ccccc4)o3)c2C#N)C1 (configuration not stated)	8	0	0	.	.
CC1CCCCC1NC(=O)COC(=O)c1c2c(nc3ccccc13)/C(=C\c1ccco1)CC2 (configuration not stated)	79*	0	3	12	51*
CCOc1cc(NC(=O)C2CCCCC2)c(OCC)cc1NC(=O)c1ccccn1	-4	0	2	.	.
CC1CCc2c(sc(NC(=O)Cn3nc(C(=O)O)c4ccccc4c3=O)c2C#N)C1 (configuration not stated)	39*	0	3	4	-6
CC[n+]1ccccc1/C=C/c1ccc(N(C)C)cc1	10	0	2	-39	.
COC(=O)c1ccccc1NC(=S)NC(NC(=O)COc1ccccc1)C(Cl)(Cl)Cl (configuration not stated)	4	0	23	5	.
COc1cccc(OCc2cc(/C=N/Nc3ccc(C(=O)O)cc3)ccc2OC)c1	46*	0	2	18	53*
CC[N+](CC)(CC)CCCCOc1ccc2c(c1)C(=O)c1cc(OCCCC[N+](CC)(CC)CC)ccc1-2	31*	0	0	-16	14
Cc1ccc(Cn2c(C(C)Nc3nc(-c4ccc(F)cc4)cs3)nc3cc(Cl)c(Cl)cc32)cc1 (configuration not stated)	50*	1	4	9	10
COCCCN(C(=O)Cc1coc2cc(C)c(C)cc12)c1c(N)n(Cc2ccccc2)c(=O)[nH]c1=O	-1	0	0	8	.
Cc1ccc(C)c(S(=O)(=O)N2CCN(C(=O)/C=C/c3ccco3)CC2)c1	35*	0	0	-17	24
Nc1[nH]c(C(=O)c2ccccc2)c(-c2ccccc2Br)c1C(=O)NCCc1c[nH]c2ccccc12	43*	0	-1	.	28
COc1ccc(C(C[N+](=O)[O-])c2c(-c3ccccc3)cc3ccccn23)c(OC)c1 (configuration not stated)	33*	2	-1	.	14
Cc1ccc2nc(Cl)c(/C=N/NC(=O)[C@H]3C[C@@H]3c3ccccc3)cc2c1	23	0	14	30	.
CC(NC(=O)CCNC(=O)c1ccc(C(C)(C)C)cc1)c1ccccc1 (configuration not stated)	-4	0	-1	10	.
COc1ccc(C2CC(c3ccccc3)=NN2C(=O)COC(=O)/C=C/c2ccc(O)c(OC)c2)cc1 (configuration not stated)	46*	0	1	42	15
CC(C)c1nc2sc3c(SCCN(C)C)ncnc3c2c2c1CCC2	-9	0	0	-2	.
COc1cccc(-c2cc(N3CCN(C(=O)c4ccoc4)CC3)n3nc(-c4cccc(Cl)c4)cc3n2)c1	37*	0	1	30	20
